For part of these data: Potency and affinity values are given separately.
How the values were obtained:
Staphylococcus aureus = assay: Antibacterial activity against Staphylococcus aureus MRSA ATCC 43300 (CO-ADD:GP_020); MIC in CAMBH media using NBS plates, by Resazurin F(560/590); format: functional; details: Concentration 20 uM, ASSAY_TEST Inhibition of Bacterial Growth, detection method Resazurin, Fluorescence (ex560/em590), MEDIA CAMHB, plate type 384well, CORNING #3640, time 18 hr
Acinetobacter baumannii = assay: Antibacterial activity against Acinetobacter baumannii ATCC 19606 (CO-ADD:GN_034); MIC in CAMBH media using NBS plates, by Resazurin F(560/590); format: functional; details: Concentration 20 uM, ASSAY_TEST Inhibition of Bacterial Growth, detection method Resazurin, Fluorescence (ex560/em590), MEDIA CAMHB, plate type 384well, CORNING #3640, time 18 hr
Escherichia coli = assay: Antibacterial activity against Escherichia coli ATCC 25922 (CO-ADD:GN_001); MIC in CAMBH media using NBS plates, by Resazurin F(560/590); format: functional; details: Concentration 20 uM, ASSAY_TEST Inhibition of Bacterial Growth, detection method Resazurin, Fluorescence (ex560/em590), MEDIA CAMHB, plate type 384well, CORNING #3640, time 18 hr
Klebsiella pneumoniae = details: Concentration 20 uM; ASSAY_TEST Inhibition of Bacterial Growth; detection method Absorption (OD600); MEDIA CAMHB; plate type 384well; NBS; CORNING #3640; time 18 hr
Candida albicans = details: 20 µM
Cryptococcus neoformans = details: Concentration 20 uM; ASSAY_TEST Inhibition of Fungal Growth; detection method Resazurin; Absorption (OD600-OD570); plate type 384well; NBS; CORNING #3640

SMILES | Inhibition (Staphylococcus aureus) [%] | Inhibition (Acinetobacter baumannii) [%] | Inhibition (Escherichia coli) [%] | Inhibition (Klebsiella pneumoniae) [%] | Inhibition (Candida albicans) [%] | Inhibition (Cryptococcus neoformans) [%]
C1CCCC(NC2=NCCO2)CCC1 | -8.35 | -11.54 | -9.72 | 4.38 | -2.21 | -3.14
N#CC1=C(Nc2ccccc2Cl)SC(c2ccncc2)NC1=O (stereo not given) | -1.66 | 6.04 | -3.11 | 12.56 | 4.49 | -0.15
CC1(C)CC2(C)OC2C2(C1)N=N/C(=N/c1ccccc1)O2 (stereo not given) | 27.69 | -0.3 | 4.99 | 7.34 | -0.47 | -10.74
Oc1ccc2c(ccc3[nH]cnc32)c1 | 7.97 | -12.34 | 17.76 | 18.56 | -0.43 | -9.86
CCOC(=O)c1cc[nH]c1CC(=O)NC | 7.18 | 12.41 | -1.94 | 10.9 | 1.71 | -10.3
c1cncc(-c2nc3ccccc3s2)c1 | -7.01 | 4.56 | -11.97 | 2.37 | 4.69 | 25.76
Cc1cccc(N2CCN(CC(O)COc3ccc(Cl)cc3)CC2)c1 (stereo not given) | 13.02 | 4.97 | 5.23 | 7.2 | 0.39 | -12.55
CCOC(=O)c1nn(C)c2[nH]c(=O)n(C)c(=O)c12 | 7.94 | 11.46 | 12.75 | 11.59 | 2.22 | -11.62
CSc1ccc(NC(=O)Nc2ccccc2C(N)=O)cc1 | 16.3 | 11.66 | 11.12 | 15.39 | 4.24 | 3.99
O=C(NC1(N2CCOCC2)CC1)c1ccc(Cl)cc1 | 6.77 | -6.57 | -5.43 | 3.34 | 2.83 | -0.42
O=C1C(CO)C(CO)C(CO)C1CO (stereo not given) | 12.78 | -16.04 | 12.18 | 2.22 | -0.61 | -11.22
CNc1ncnc2c1cnn2C1CCCCO1 (stereo not given) | 3.48 | -13.53 | 9.64 | 6.75 | -2.26 | -11.76
CCOC(=O)c1cc(OCC)c2c(ccc3ccccc32)n1 | -12.94 | 1.72 | -4.9 | 7.15 | 2.28 | -11.11
CC(C)NCC1CCc2cc(CO)c([N+](=O)[O-])cc2N1 (stereo not given) [OXAMNIQUINE] | 9.47 | -13.41 | 4.95 | 3.1 | 2.55 | -8.23
CCOC(=O)Cc1cc(=O)[nH]n(-c2ccccc2)c1=O | 5.46 | 4.69 | 13.24 | 12.15 | 4.43 | -10.57
O=C(Nc1ccc(Cl)c(Cl)c1)c1ccc(Cl)c(Cl)c1 | 18.37 | 5.32 | 2.55 | 6.19 | -2.44 | -2.12
O=C1CSC(=S)N1/N=C/c1c[nH]c2ccc(Br)cc12 | -3.88 | 11.83 | 4.81 | 26.71 | 19.6 | -14.16
NCCN1CCNCC1 | -1.38 | -9.37 | 9.81 | 11.04 | 1.05 | 4.22
Cn1ncc2c(O)nc(N)nc21 | 6 | -7.72 | 12.24 | 14.42 | -0.53 | 20.28
O=C(Nc1ccc(F)cc1)OCCOc1ccc([N+](=O)[O-])cc1 | 6.26 | 5.22 | -7.06 | 8.41 | 4.71 | -9.23
